Compound activity as filed in PubChem BioAssay.
A selection: hits, their analogues and other compounds. The true share with any hit is near 3.3%.
Tb PYK inh – inhibitors of Trypanosoma brucei pyruvate kinase. TbPYK enzyme, Kinase-Glo Plus ATP luminescence, 45 min. Potency, µM (doses to about 76.8 µM), for the others: top-dose activity, negative = inhibition, hits mostly inhibitors. 410,000 tested, 0.12% active; further: nearly all actives have a fitted effect of over 50% in size
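Screened from lowest to highest concentration, compounds were pinned into TbPYK/substrate mixtures, and ADP (130 uM final) was added. Plates sat at room temperature for 45 min prior to Kinase-Glo Plus detection by luminescence.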
LmPK inh – LmPK (Leishmania mexicana) enzyme inhibition | 290,000 tested, 0.37% active | AID 1721 | Potency, µM (doses to about 57.5 µM), inactives show at the highest dose activity change, negative = inhibition, most hits filed as inhibitors | Q27686 | purified LmPK, Kinase-Glo ATP luminescence, 1 h
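Pyruvate kinase activity monitored as ATP production (luciferase luminescence). Conditions: 0.1 nM enzyme, 0.5 mM PEP, 0.1 mM ADP, 1 h, RT; normalized against uninhibited and no-enzyme wells.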
Giardia FBPA inh-1 – Giardia lamblia aldolase inhibition. purified Giardia FBPA. 290,000 tested, 0.71% active. A8B2U2. Potency, µM (series often up to 59.6 µM), for the others: at the top dose activity, negative = inhibition, most hits filed as inhibitors; further: nearly all actives have a fitted effect of over 55% in size
Target sequence (A8B2U2 whole entry, looked up): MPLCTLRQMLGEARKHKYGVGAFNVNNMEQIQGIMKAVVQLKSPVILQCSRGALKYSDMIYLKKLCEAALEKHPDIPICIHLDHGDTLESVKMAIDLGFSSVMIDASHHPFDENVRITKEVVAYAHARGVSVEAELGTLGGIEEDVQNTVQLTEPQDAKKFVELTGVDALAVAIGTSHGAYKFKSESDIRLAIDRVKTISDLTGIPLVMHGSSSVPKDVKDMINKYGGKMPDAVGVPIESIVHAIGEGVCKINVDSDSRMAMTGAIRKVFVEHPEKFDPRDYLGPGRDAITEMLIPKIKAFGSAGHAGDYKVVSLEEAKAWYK
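Giardia FBPA (40 nM reagent) was preincubated 10 min at RT with compound (up to 57.5 uM final), then substrate plus GAPDH/TPI/NAD/arsenate coupling system with diaphorase/resazurin was added; resorufin fluorescence (525/598 nm) was read after 20 min.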
RE007 growth inh – less growth of the S. pombe RE007 Vpr strain | AID 651644 | 360,000 tested, 0.21% active | Potency, µM (doses to about 92.2 µM), inactives show at the top dose activity change, negative = less growth, hits mostly inhibitors | S. pombe RE007 Vpr strain, BacTiter-Glo ATP luminescence, 24 h; active means well fitted falling curve with a large enough effect; inconclusive means small, poorly fitted or top-dose-only effect; inactive means no such curve, though single readings can be large or run the other way; further: nearly all actives have a fitted effect of over 50% in size
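Fission yeast strain RE007, carrying one chromosomally integrated HIV-1 vpr copy, was seeded at OD 0.01 in PMG+AL medium with 23 nL pinned compound. After 24 h at 30 °C and 99% humidity, viability was read by BacTiter-Glo luminescence.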
Sm TGR block – S. mansoni TGR enzyme inhibition | Q962Y6 | purified TGR, DTNB reduction, TNB absorbance 405 nm | Potency, µM (top dose mostly 114 µM), without a hit: at the top dose activity change, negative = inhibition, usual class: inhibitors | 360,000 tested, 3% active | AID 485364; further: nearly all actives have a fitted effect of over 60% in size
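TGR 20 nM + NADPH 100 uM (dispensed conc.), cpd preinc 15 min RT; start with NADPH (500 uM addition) then DTNB (15 mM addition). Kinetic TNB absorbance, 405 nm filter. Four-parameter Hill fit across titration.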
Giardia growth – Giardia lamblia growth inhibition; Giardia lamblia trophozoite growth inhibition; 1,500 tested, 5% active; shares compounds with Giardia FBPA inh-1; Potency, µM (series often up to 57.5 µM), inactives show at the top dose activity change, negative = inhibition, hits mostly inhibitors; AID 2785;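 further: trophozoites exposed to compound for 48 h at 37 °C; nearly all actives have a fitted effect of over 70% in size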
Mammal cell tox – mammalian cytotoxicity of Giardia aldolase inhibitor hits | shares compounds with Giardia FBPA inh-1 | mammalian cell viability counter-screen, qHTS | Potency, µM (series often up to 57.5 µM), inactives show at the top dose viability change, negative = toxicity, hits mostly inhibitors | 1,500 tested, 4% active;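 further: Chinese hamster ovary cells used as mammalian cytotoxicity surrogate; viability measured as cellular ATP by luminescence; compound exposure lasted 48 h before reading; nearly all actives have a fitted effect of over 60% in size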
Giardia FBPA inh-2 – confirmation of Giardia fructose-bisphosphate aldolase inhibitors | shares compounds with Giardia FBPA inh-1 | purified Giardia aldolase enzyme activity, qHTS | Potency, µM (titrated, usually from 57.5 µM), inactives show top-dose activity change, negative = inhibition, most hits filed as inhibitors | 1,500 tested, 5% active; further: nearly all actives have a fitted effect of over 45% in size
Rabbit aldolase – blocks rabbit muscle aldolase in Giardia aldolase selectivity test; AID 2794; shares compounds with Giardia FBPA inh-1; Rabbit muscle FBPA enzyme inhibition, selectivity counter-screen; 1,500 tested, 4% active; Potency, µM (doses to about 57.5 µM), without a hit: at the top dose activity, negative = inhibition, hits mostly inhibitors; further: nearly all actives have a fitted effect of over 60% in size
Target sequence (P00883 whole entry, looked up): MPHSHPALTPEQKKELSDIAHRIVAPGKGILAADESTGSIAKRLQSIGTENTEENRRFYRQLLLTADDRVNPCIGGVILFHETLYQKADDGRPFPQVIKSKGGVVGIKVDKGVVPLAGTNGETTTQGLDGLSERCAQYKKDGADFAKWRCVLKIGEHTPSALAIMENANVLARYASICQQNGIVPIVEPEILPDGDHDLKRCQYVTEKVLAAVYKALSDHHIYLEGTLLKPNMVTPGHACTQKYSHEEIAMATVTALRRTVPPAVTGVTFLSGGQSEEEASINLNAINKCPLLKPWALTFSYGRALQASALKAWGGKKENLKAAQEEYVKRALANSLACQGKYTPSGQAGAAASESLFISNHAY
GAPDH coupling – GAPDH inhibition flagged for Giardia aldolase hits; shares compounds with Giardia FBPA inh-1; GAPDH coupling enzyme counterscreen, biochemical, qHTS; Potency, µM (titrated, usually from 57.5 µM), inactives show at the top dose activity change, negative = inhibition, usual class: inhibitors; 1,500 tested, 6% active; further: nearly all actives have a fitted effect of over 55% in size
* hit, by the source's call; ? = inconclusive; / = no result given; [ ] = remark or other dose. Unless noted, the call rests on the fitted dose curve; in most records, active means well fitted curve in the direction sought with a large enough effect; inconclusive means small, poorly fitted or top-dose-only effect, or another doubt; inactive means no such curve, though single readings can be large; an effect the other way counts as inactive or inconclusive. On the % scale 0 is the no-effect control and ±100 the full control effect; potency means the concentration at half of the fitted maximal effect.

SMILES | Tb PYK inh | LmPK inh | Giardia FBPA inh-1 | RE007 growth inh | Sm TGR block | Giardia growth | Mammal cell tox | Giardia FBPA inh-2 | Rabbit aldolase | GAPDH coupling
COCCNC(=S)NNC(=O)CSCc1ccc(Cl)cc1Cl | ? | 4% | 7% | 31% | -3% | / | / | / | / | /
O=C(NCCCN1CCOCC1)c1ccc(Cl)cc1 | 7% | / | / | / | / | / | / | / | / | /
Nc1cc(C(=O)OCC(=O)NCc2ccc(F)cc2)ccc1Cl | 2% | 1% | 2% | 3% | -2% | / | / | / | / | /
C=CCn1c(SCC(=O)NC)nc2sc3c(c2c1=O)CCC3 | -5% | 2% | 1% | -11% | 9% | / | / | / | / | /
Cc1cccc(OCCCSc2nc3ccc(C)cc3[nH]2)c1 | -11% | -3% | -5% | ? | -4% | / | / | / | / | /
COC(=O)CNc1nc(Cl)nc(Nc2ccc(C)cc2)n1 | -3% | 1% | 0% | 11% | -3% | / | / | / | / | /
O=C1c2ccccc2NC(c2ccc(-c3ccc(C(F)(F)F)cc3)o2)N1O (configuration not stated) | -3% | / | / | / | / | / | / | / | / | /
O=S(=O)(Nc1ccccc1N1CCCCC1)c1ccc(Cl)s1 | ? | 14% | -28% | 6% | -25% | / | / | / | / | /
Cc1[nH]c2ccccc2c1/C=N/Nc1nc2ccccc2[nH]1 | -5% | -2% | 18µM* | -6% | 12% | -4%[10.4 µM] | -20% | -10% | -6% | -2%
CCc1nnc(NC(=O)CSc2nncc(=O)n2N)s1 | -4% | -8% | 25µM* | 5% | -26% | 31% | 11% | -4% | 7% | 7%
O=C(NC(=S)Nc1ncccn1)c1ccccc1Cl | -4% | -5% | 3.5µM* | -26% | 18% | ? | 0% | 2% | 7% | 0%
O=C(CSc1ccccc1)Nc1nnc(C2CC2)s1 | -4% | -7% | 14µM* | 5% | 3% | ? | 9% | 1% | 9% | 7%
CCOC(=O)c1c(NC(=O)CC)sc2c1CCN(Cc1ccccc1)C2 | 0% | 3% | 11µM* | -12% | 2% | ? | -17% | 5% | 11% | -9%
CNC(=S)N(Cc1ccco1)Cc1cc2cc(OC)ccc2[nH]c1=O | 1% | 3% | 2% | -3% | 7% | / | / | / | / | /
Cc1cc(C=C2C(=O)N(C)C(=S)N(C)C2=O)c(C)n1-c1cccnc1 | ? | 0% | 3.2µM* | / | ? | -29% | 7% | -12% | -7% | -29%
Cn1ccnc1SC(C(=O)O)c1ccccc1 (configuration not stated) | 2% | -4% | 14µM* | -1% | 3% | ? | 20% | 5% | 6% | 3%
Nc1nc(SCC(=O)NC2CCCC2)[nH]c(=O)c1NC(=O)c1cccs1 | 2% | 6% | 1% | 7% | -11% | / | / | / | / | /
CC(C)c1ccc(NC(=S)Nc2ccc3cn[nH]c3c2)cc1 | -21% | 0% | -28% | 18% | 7% | / | / | / | / | /
COC/C=C/C1=CC2=CC(=O)C(C)(OC(=O)c3cnc4ccccc4n3)C(=O)C2=CN1Cc1ccccc1 (configuration not stated) | 3% | -3%[11.5 µM] | 2.2µM* | -8% | ? | -20%[38.3 µM] | -8% | ? | ? | 25µM*
O=C1CCCC2=C1C(c1cccs1)Nc1ccc3ncccc3c12 (configuration not stated) | -7% | -4% | -11% | -6% | -1% | / | / | / | / | /
Cc1ccc(CSc2nc3ccncc3n2Cc2nc(-c3ccc(Cl)cc3)oc2C)cc1 | -5% | / | / | / | 2% | / | / | / | / | /
O=[N+]([O-])c1ccccc1/C=C/CN1CCN(Cc2ccc3c(c2)OCO3)CC1 | 5% | -4% | 11µM* | -12% | -17% | -8%[10.4 µM] | 7% | -7% | 0% | 9%
Cc1cc(C)nc(NN2C(=O)C=CC2=O)n1 | -17% | -4% | 5µM* | -11% | ? | ? | -6% | 1% | -1% | -1%
COC(=O)C/C=N/N=C1/NC(=O)/C(=C/C(=O)O)S1 | -18% | 1% | 18µM* | 7% | ? | 0%[10.4 µM] | 1% | -10% | -10% | -14%
O=C(Nc1nnc(-c2ccco2)o1)c1ccc(N2C(=O)CCC2=O)cc1 | -3% | 0% | 18µM* | -8% | -21% | 60% | 18% | 8% | 3% | 4%
SMILES | Tb PYK inh | LmPK inh | Giardia FBPA inh-1 | RE007 growth inh | Sm TGR block | Giardia growth | Mammal cell tox | Giardia FBPA inh-2 | Rabbit aldolase | GAPDH coupling
O=C(NC1CCN(C(=O)Nc2ccc(F)cc2)CC1)c1ccccc1F | -6% | -3% | -4% | 2% | 2% | / | / | / | / | /
Nc1ncnc(Sc2ncccn2)c1[N+](=O)[O-] | -5% | 2% | 18µM* | -19% | 2.5µM* | 5%[10.4 µM] | ? | 4% | -2% | 18%
COc1ccccc1Nc1nc(NCCO)c2ccccc2n1 | / | -2% | 8% | / | -32% | / | / | / | / | /
CCOC(=O)c1ccc(NC(=S)N2CCN(S(C)(=O)=O)CC2)cc1 | 0% | 0% | -2% | 9% | -5% | / | / | / | / | /
CCCCCCSc1ccc([C@@H]2[C@H]3C(=O)N(C)C(=O)[C@H]3[C@]3(C(=O)OC)CCCCN23)cc1 | 10% | / | / | -7% | ? | / | / | / | / | /
COc1ccccc1NS(=O)(=O)c1cc(NC(=O)c2sccc2C)ccc1N1CCCC1 | ? | 0% | 14µM* | -10% | / | -12%[10.4 µM] | -18% | ? | ? | ?
CC(c1ccccc1)N1CCC(CNC(=S)Nc2cccc(Cl)c2)C1 (configuration not stated) | -14% | 11% | 6% | -6% | ? | / | / | / | / | /
CCN1C(=O)[C@H]2[C@@H](c3ccc(-c4ccc5c(c4)OCO5)c(OC)c3)N[C@@](Cc3ccccc3)(C(=O)OC)[C@H]2C1=O | 1% | / | / | -16% | -23% | / | / | / | / | /
C=CCN(CC=C)CCOc1ccc(C)cc1[N+](=O)[O-] | 16% | -5% | 20µM* | -1% | -16% | ? | 2% | -1% | 1% | -4%
Oc1ccc(/C=N/Nc2ccnc3cc(Cl)ccc23)c(O)c1O | ? | -11% | 14µM* | -15% | -28% | -19% | 0% | ? | ? | ?
CC(/C=N/NC(=O)c1ccccn1)=C\c1ccco1 | -5% | 25µM* | 20µM* | -16% | 35µM* | ? | 25µM* | ? | -25% | ?
